About 83,000 compounds went through this panel and 20% of them were active in at least one assay; those are over-represented in the sample as a whole.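 48-hour exposure, single concentration, 96-well plates; percent growth endpoint where 0 means no net growth. Active: below 10.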 Unmarked numbers belong to inactive results. The source made the active and inactive calls.

In this assay the test system is CAKI-1 renal. Kind of assay: NCI-60 one-dose screen, 48 h (100 = growth as untreated, 0 = no growth, -100 = all killed). The note with it: 10 µM unless noted. How it is done: Growth inhibition of the CAKI-1 human tumor cell line is measured as a screen for anti-cancer activity. Cells are grown in 96 well plates and exposed to the test compound for 48 hours. Compounds are tested at a single concentration, which is 10^-5 M for most compounds. The reported endpoint is percent growth (GI% or GIPRCNT), where numbers from 0 - 100% represent growth inhibition, and numbers from -100% - 0 represent cell death. For example, a value of 40 represents 60% growth inhibition. A value of 0 means no net growth occurred over the course of the experiment. A value of -40 indicates 40% of cells at the beginning of the experiment died by the end of the experiment. A value of -100 means all cells are dead at the end of the experiment.
NCI-60 Human Tumor Cell Lines Screen was performed using the standard one-dose NCI protocol, which is described in more detail at https://dtp.cancer.gov/discovery_development/nci-60/default.htm.
Compounds with GIPRCNT values below 10 were considered active. Activity score was based on GIPRCNT using the following formula: […]
Score is 0 for GIPRCNT values of 100 or above, 50 for GIPRCNT values of 0, and 100 for GIPRCNT values of -100.
In the case of `NS(=O)(=O)c1ccc(CCN=C=S)cc1`, the growth is 21.8%.

In the case of `Cc1ccc(F)cc1NC(=O)c1cc(Cl)ccc1Nc1ccccc1`, the growth was 48.2%.

With `Nc1ccc(-c2ccc(-c3ccccc3N)c3[nH]c4ccccc4c23)cc1`, the growth is 25.4%.

With `O=C(/C=C/c1ccc(C(F)(F)F)cc1)c1ccc(Nc2nc(NCCO)nc(Nc3ccc(Cl)cc3)n2)cc1`, the growth is 68.2%.

On to `O=c1oc2ccc(Br)cc2c(=O)n1-c1ccc(I)cc1F`, for which the growth is -8.71% (active).

On to `CC(=O)c1ccc(Nc2nc(NCCO)nc(Nc3ccc(Cl)cc3)n2)cc1`, for which the growth was 92.1%.

With `Cc1cc2c(c(C)c1Cl)C(=O)/C(=C/c1ccco1)O2`, the growth is 93.7%.

Consider `COc1cc(/C(C#N)=C/c2nc3c(N4CCOCC4)nc(Cl)nc3n2C)cc(OC)c1OC`, for which the growth is 6.49% (active).

As to `O=S(=O)(c1ccc(NC(=S)NC23CC4CC(CC(C4)C2)C3)cc1)N1CCCCC1`, the growth is 61.8%.

With `COCCN(C(=O)Cc1cccs1)C(C(=O)NCc1ccc(OC)cc1)c1ccc(C(C)C)cc1` (stereo not given), the growth is 84.6%.

`CCCCCCn1c(=N)n(CC(O)COc2cccc(C)c2)c2ccccc21` (stereo not given): the growth was -21.6% (active).

For `COC(=O)c1c2c(c(C)[n+]([O-])c1C)C(=O)C(NCc1ccc(Br)cc1)=CC2=O`, the growth is 46.4%.

As to `Cn1c(/C=C(\C#N)c2ccccc2)nc2c(N3CCOCC3)nc(Cl)nc21`, the growth is -96.9% (active).

`O=C1Nc2ccccc2/C1=C/c1ccc[nH]1`: the growth was 77.4%.

In the case of `O=C(Nc1ccc(Cl)cc1)c1cc2ccccc2cc1OP(=O)(O)O`, the growth was -8.12% (active).

Regarding `CCC1=C[C@]2(C3CC(=O)N(c4ccccc4)C3=O)CC(C(C)(C)C)C[C@@H]2[C@@H]2C(=O)N(c3ccccc3)C(=O)[C@H]12` (stereo not given in full), the growth was 71.4%.

With `O=C(/C=C/c1ccc(F)cc1)c1ccc(Nc2nc(NCCO)nc(Nc3ccc(Cl)cc3)n2)cc1`, the growth is 73.6%.

With `O=c1nc2sc3nc4ccccc4cc3cc-2s1`, the growth is 137%.

In the case of `FC(F)(F)c1cccc(Nc2nc3ccccc3nc2Nc2cccc(C(F)(F)F)c2)c1`, the growth was -1.66% (active).

`Brc1ccc(Oc2ccc(Nc3ncnc4onc(-c5ccccc5)c34)cc2)cc1`: the growth was 91.8%.

For the compound `CCCCc1ccc(NS(=O)(=O)c2cc3c4c(c2)CCN4C(=O)CC3)cc1`, the growth is 9.87% (active).

`COc1ccccc1C(=O)O/N=C(\N)Cc1cccc2ccccc12`: the growth was 77%.

In the case of `COc1ccc(-c2nnc(COc3ccc(C(=O)/C=C/c4ccco4)cc3)o2)cc1`, the growth is 67.2%.

On to `CC(C)(C)c1ccc(C2CC(=O)C3=C(C2)Nc2ccccc2N(C(=O)c2ccccc2Cl)C3c2ccc(F)cc2)cc1` (stereo not given), for which the growth was 2.95% (active).

For `COc1cc(C2C(C#N)=C(N)OC3=C2C(=O)c2ccccc2C3=O)cc(OC)c1O` (stereo not given), the growth is 38.8%.

With `O=C(Nc1ccc(Cl)cc1F)c1cc(I)ccc1O`, the growth was 22.8%.

With `COc1ccc(C2NCCc3c2[nH]c2ccccc32)cc1CN1CCN(c2ccc(F)cc2)CC1` (stereo not given), the growth is 28.8%.

As to `NC(CCc1nc2ccccc2c(=O)[nH]1)C(=O)O` (stereo not given), the growth was 87.5%.

`O=C(Nc1ccc(I)cc1F)c1cc(F)ccc1O`: the growth was -24.8% (active).

On to `CC1=CCC(OC(=O)C(C)(C)CCC(O)(C(=O)OC2(C(C)C)CCC3(C)OC3C2)C(C)C)(C(C)C)CC1` (stereo not given), for which the growth is -100% (active).

For `O=c1c2cc(F)ccc2sc2c(NCCN3CCCC3)nc3ccccc3c12`, the growth was 62.8%.

In the case of `COc1ccc2oc(=O)cc(Cn3cc(Cn4cnc5c4c(=O)n(C)c(=O)n5C)nn3)c2c1`, the growth was 95.3%.

As to `CC(=O)c1ccc(Cc2ccc(C(C)=O)s2)s1`, the growth is 96.4%.

Turning to `Cc1ccc(Cc2cnc(NC(=O)CN3C(=O)/C(=C\c4ccccc4)SC3=S)s2)cc1`, the growth was 95.5%.

For `COc1ccc(Cn2cc(Cn3cc(C=C4C(=O)NC(=O)NC4=O)c4ccccc43)nn2)cc1`, the growth is 70.1%.

As to `COC(=O)/C(=C\c1c(C)[nH]c2ccccc12)S(=O)(=O)c1ccccc1`, the growth is 27%.

With `CN1CCN(Cc2ccc(NC(=O)c3[nH]ncc3Nc3cc(OC4CCCC4)ncn3)cc2)CC1`, the growth is 19.2%.

Turning to `S=C1CCCC(=S)N1`, the growth is 93%.

Take `COc1ccc(CCN2C(=O)CCSC2=S)cc1OC`: the growth was 95.2%.

On to `CN=c1ccc2nc3ccc(N)cc3sc-2c1`, for which the growth is 28.2%.

These data come from PubChem BioAssay (NCI).
